CHOP inh: inhibitors of CHOP promoter induction, primary screen, cell-based, unfolded protein response, luciferase reporter | CHO-K1 CHOP-promoter luciferase, tunicamycin-induced, 15-18 h | inhibition, % at 10 µM | 220,000 compounds, 3.8% hits | AID 2732, 2010;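 active means compounds that reduced the stress-induced luciferase reporter signal by more than about 70% of percent inhibition, limit read from the data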
L major viab: Leishmania major promastigote growth inhibition, primary screen; inhibition, % at 10 µM; 200,000 compounds, 9% hits; Leishmania major promastigotes, resazurin fluorescence viability; in the data active means inhibition above about 50%;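 further: promastigotes grown with compound for 44 hours at 28 °C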
Arbovirus inh: antivirals against arbovirus infection, primary screen, cell-based, full library, 10K replicate subset; arbovirus infection cell-based antiviral screen; inhibition, % at 10 µM; 200,000 compounds, 0.37% hits; AID 1251, 2008; in the data active means inhibition above about 30%
WT yeast gro inh: growth inhibition of WT strain, primary screen, mitochondrial fusion inhibitor project, WT and mutant strains, chemical genetic; mitochondrial fusion phenotypic screen; inhibition, % at 10 µM; 190,000 compounds, 2.1% hits; AID 1362, 2008; in the data active means inhibition above about 58%; tested in S. cerevisiae
Each line names hits and unclear results; the compound was inactive in the other large screens. An excerpt weighted towards active compounds, which were near 12% of everything screened.

O=c1c2ccccc2nc(N/N=C/c2c(O)ccc3ccccc23)n1O	L major viab 100
Cn1c(C(=O)N2CCN(c3ccccc3F)CC2)cc2c(=O)n(C)c3ccccc3c21	none (no result: CHOP inh, L major viab)
CCOC(=O)c1c(NC(=O)CSc2ncnc3ccccc23)sc(C)c1C	L major viab 76.6
O=C(COC(=O)c1cccnc1Nc1cccc(C(F)(F)F)c1)NC1CCS(=O)(=O)C1 (centres undefined)	none
Cc1sc(NC(=O)CN(CCc2ccccc2)C(=O)C2CC2)c(C(N)=O)c1C	none
CC1CN(CC(O)COC2CCC(C(C)(C)C)CC2)CC(C)O1 (centres undefined)	L major viab 90
OC(COc1ccc(Cl)cc1)CN1CCCCC1 (centres undefined)	L major viab 89
Cc1ccc(NCCC(=O)c2cccc([N+](=O)[O-])c2)cc1	L major viab 100.4
Cc1ccc(C(=O)c2c(NC(=O)c3cccnc3)sc3c2CCCC3)cc1	WT yeast gro inh 61.0
C/C(CC(=O)Nc1cc(Cl)ccc1C)=N\NC(N)=O	none (no result: L major viab, Arbovirus inh, WT yeast gro inh)
Cc1cccc(N=Cc2c(O)cc(C)oc2=O)c1	L major viab 62
O=C(Oc1cccc(NC(=O)c2cccs2)c1)c1cccc(S(=O)(=O)N2CCCC2)c1	L major viab 62
CCOC(=O)c1cc(OC(=O)c2ccccc2OC)n(-c2ccccc2)n1	CHOP inh 80
CS(=O)(=O)N(Cc1ccccc1)c1ccc(C(=O)NCCSc2ccccn2)cc1	L major viab 59.7
CNC(=O)Nc1cc(NC(=O)NC)cc(C(F)(F)F)c1	none (no result: L major viab, Arbovirus inh, WT yeast gro inh)
CNC(=S)N1CCN(C(c2ccccc2)c2ccccc2)CC1	WT yeast gro inh 70.3
Cc1ccc(Cn2c(C(=O)NCCCN3CCOCC3)cc3sccc32)cc1	L major viab 87
Cc1ccc(/C=C2/NC(=O)N(Cc3ccccc3)C2=O)s1	L major viab 72.8
Cc1cc(N/C=C/C(=O)c2cccc3ccccc23)no1	none
O=C(CNS(=O)(=O)c1cccc(Cl)c1)Nc1ccc(-c2nc3ccccc3s2)cc1	none
Cc1ccc(C)c(N2CCN(C(=O)c3ccccc3Br)CC2)c1	CHOP inh 87, WT yeast gro inh 58
O=C(Nc1ccccc1Cc1ccccc1)c1ccccc1NS(=O)(=O)c1ccc(Cl)s1	CHOP inh 71, WT yeast gro inh 76
Cc1ccc(C)c(N2CCN(C(=O)c3ccc(Cn4c(=O)[nH]c5ccccc5c4=O)cc3)CC2)c1	L major viab 98
CCCC(=O)Nc1cccc(Oc2nc(C)cc(C)c2C#N)c1	L major viab 52
Clc1ccc(Nc2ncnc3ccc(Br)cc23)cc1	WT yeast gro inh 61
NC(=O)N/N=C/c1cn(-c2ccccc2)nc1-c1ccccc1	none
CC(C)c1onc(C(=O)N(C)C2CCCCC2)c1[N+](=O)[O-]	none
CCOC(=O)c1c(C)nc(C)c(C(=O)OCC)c1-c1ccc(OC)cc1	none
Cc1ccc(NC(=O)CSc2nnc(-c3cccs3)o2)cc1S(=O)(=O)N(C)C	none
COc1ccc(/C=N/Nc2ccc([N+](=O)[O-])cc2S(=O)(=O)N2CCN(C)CC2)cc1	CHOP inh 71
OCC1(CCc2ccccc2)CCN(Cc2cc(Cl)ccc2O)CC1	none
CS(=O)(=O)Cc1cc(N2CCCC2)nc(-c2ccccc2)n1	L major viab 60.9
O=S(=O)(/C=C/c1ccccc1)N1CCN(c2nc(-c3cccnc3)nc3ccccc23)CC1	L major viab 52
CN(CCCNC(=O)c1cc2c(Cl)nc3ccccc3c2s1)Cc1ccccc1	L major viab 93
CCOC(=O)N1CCN(S(=O)(=O)c2ccc(C(=O)NNc3nc4c(C)cc(C)cc4s3)cc2)CC1	L major viab 88.1
CCCN(CCC)c1nc(N(CCC)CCC)[nH]c(=O)n1	L major viab 57
COc1ccc(C(=O)OC(COc2ccccc2)Cn2ccnc2)cc1 (centres undefined)	L major viab 100
O=C(NCc1ccc(F)cc1)c1ccc(Br)o1	none
O=C(Cc1ccc(Cl)cc1)Nc1ccc(NC(=O)c2ccccc2)cc1	none
O=C1COc2ccc(C(=O)COc3ccc([N+](=O)[O-])cc3)cc2N1	none (no result: L major viab, Arbovirus inh, WT yeast gro inh)
Cc1cc(=O)n2[nH]c(-c3ccc(C(C)(C)C)cc3)cc2n1	L major viab 100.0
Cc1cc(C)cc(N(CC(=O)NCc2ccc3c(c2)OCO3)C(=O)CCC(=O)Nc2ccccn2)c1	none
S=C(Nc1ccc(Cl)cc1)c1sc(N2CCCCC2)nc1N1CCOCC1	none
COc1cc(NC(=O)C(=O)NCCN2CCNCC2)c(OC)cc1Cl	none
CCN(c1ccccc1)S(=O)(=O)c1ccc(Cl)c(NC(=O)CN2C(=O)NC3(CCCC3)C2=O)c1	none (no result: L major viab, Arbovirus inh, WT yeast gro inh)
CCN(CC)CCOC(=O)C1c2ccccc2Oc2ccccc21	none
CCOC(=O)C1CCC(CN(Cc2ccccc2C)S(=O)(=O)c2ccc([N+](=O)[O-])cc2)CC1 (centres undefined)	L major viab 85.5, WT yeast gro inh 74.1
CCNC(=S)NNC(=O)c1ccc(OC)cc1	none
O=C(O)CSc1cc(NS(=O)(=O)c2cccc([N+](=O)[O-])c2)c2ccccc2c1O	none (no result: L major viab, Arbovirus inh, WT yeast gro inh)
CC(C)CC1=NN2C(=N)/C(=C\c3coc4ccccc4c3=O)C(=O)N=C2S1	Arbovirus inh 41
Cc1ccccc1N(CC(=O)N/N=C/c1ccc(F)cc1)C(=O)c1ccccc1	CHOP inh 89, L major viab 99
CC(CCc1ccccc1)NC(=O)CCCCCNc1nc(=S)[nH]c2ccccc12 (centres undefined)	none
Cc1ccc(-c2c(C)sc(NC(=O)C3C4CCC(O4)C3C(=O)O)c2C(=O)OC(C)C)cc1 (centres undefined)	none
Cc1cccc(NC(=O)CSc2nnc(-c3ccco3)c(-c3ccco3)n2)c1	L major viab 68
CCC(=O)NC(=S)NNC(=O)c1ccc(NC(=O)c2ccccc2)cc1	L major viab 99
O=C(c1ccc(Cn2c(=O)[nH]c3ccccc3c2=O)cc1)N1CCN(c2ccc(Cl)cc2)CC1	L major viab 96
COc1ccc(C(=O)c2ccccc2)c(OCC(=O)N(C)C)c1	none
CC(C)NCC(O)COC1CCC(C(C)(C)C)CC1 (centres undefined)	L major viab 90
O=C(Nc1nc(-c2cccs2)cs1)c1ccc(Cl)cc1	WT yeast gro inh 67
CCCSc1nc(C)cc(C)c1S(=O)(=O)c1ccccc1C	L major viab 94
CC1(CC(=O)Nc2ccccc2)NC(=S)N(c2ccccc2)N1 (centres undefined)	none
Cc1ccc(Cc2ccc(C(=O)NNC(N)=S)o2)cc1	none
Clc1cccc(-c2cc3nc4c(c(N5CCOCC5)n3n2)CCCC4)c1	WT yeast gro inh 85
COc1ccc2nc(NC(=O)C3CCCN(S(=O)(=O)c4c(C)noc4C)C3)sc2c1 (centres undefined)	CHOP inh 75
COc1cc(C(=O)O)nc2ccc([N+](=O)[O-])cc12	none
Clc1ccc(/C=C\c2nccc3c2[nH]c2ccccc23)cc1	none
O=C(Nc1ccc2c(c1)OCO2)OCc1ccccc1	none
CCOC(=O)CN(C(=O)CSc1nnc2c(n1)[nH]c1c(C)cc(C)cc12)c1ccccc1	CHOP inh 82

High-throughput results from PubChem.
